Our source for the INHIBITION values is ChEMBL document CHEMBL4513216, “Probing the Open Global Health Chemical Diversity Library for Multistage-Active Starting Points for Next-Generation Antimalarials” (ACS Infect Dis, 2020).

Structures are written as SMILES. Screen size: about 69,000 compounds; about 8,600 (12%) showed an effect of 50% or more. The full list was thinned out, with strong results kept by preference.

This assay deals with Plasmodium berghei. As to the kind of experiment: Screen against P. berghei liver stage (PbLuc), transformed with Luciferase, at 10uM. It counts as functional, HepG2. To be noted: tested at 10 uM.
As for `N[C@H]1CN(CCOc2ccc(F)cc2)C[C@@H]1C1CC1`, the INHIBITION came out at 27.6%.
Then `COCCN1CCN(C=C2NN=C(c3occc3C)O2)CC1`, with 43.4%.
As for `CN1CCN(c2ccc3ccc(C(=O)N4CCCO4)cn23)CC1`, the figure is 51.2%; as for `CN(C)Cc1ccnc(C2CCCN2Cc2cc[nH]n2)n1` (stereo not given), 29.6%; as for `CCCc1noc(C2CCCCN2C(=O)CCc2cnn(C)c2)n1` (stereo not given), 1.56%.
As for `CCC(O)CN1CCN(C(=O)c2cnc3n[nH]c(C)c3c2)CC1` (stereo not given), the figure is 12.7%; as for `CCOC1(C)C(=O)c2ccccc2N1Nc1ccccc1C(=O)CC` (stereo not given), 67.3%; as for `Cn1cc(C2=NOC(C(=O)NC3(c4ccccc4F)CCCC3)C2)cn1` (stereo not given), 45.6%.
As for `COCCN1CC2(CCCN(C(=O)CCCc3cccs3)C2)CCC1=O` (stereo not given), the INHIBITION was 25.1%.
As for `CC(C)CCN1CCN(C(=O)c2c[nH]nn2)CC1`, the figure is -0.275%.
`Cc1nc(C2CCCN(C(=O)c3cnc(C)s3)C2)no1` (stereo not given): the INHIBITION turned out to be -38%.
Then `O=C(NCc1ccncc1)c1nc2c(o1)CN(C(=O)c1cccnc1)C2`, with 29%.
For the compound `Cc1cncc(CN2CC[C@@](O)(CNC(=O)c3c[nH]cn3)[C@H](O)C2)c1`, the INHIBITION stood at 32.7%.
For the compound `Cc1cc(CNC(=O)Cc2c(C)nc3cc(=O)[nH]n3c2C)no1`, the INHIBITION was determined as 31.1%.
Then `CC(C)CN1CC(O)CN(C(=O)c2cccc(C(F)(F)F)c2)CC1=O` (stereo not given), with 45.7%.
Take `Cc1nn(-c2cc(Cl)cc(Cl)c2)c(C)c1CCC(=O)O`: the INHIBITION is listed as 46.1%.
For the compound `Cc1cc2cc(NC(=O)Cn3ncc(N4CCCC4)cc3=O)ccc2o1`, the INHIBITION is recorded as 30.3%.
Then `CC(=O)c1cc(CN2C[C@@H](NS(=O)(=O)N(C)C)[C@H](C(C)C)C2)cs1`, with 52.2%; and `Cc1ccccc1CNc1ccc(S(N)(=O)=O)c(C(F)(F)F)c1`, with 93.4%; and `Cc1cccc(-c2nc(C)nn2CC(=O)NC(C)C2CC2)c1` (stereo not given), with 33.3%.
As for `O[C@H]1CN(CCOc2ccc(F)cc2)CC[C@@]12CCCO2`, the figure is 62.9%; as for `CC(C)N1CCC2(C=C(C(=O)N(C)C)c3ccccc32)CC1`, -41.6%.
As for `COC(=O)c1cc(OCC2CCC2)cc(C(=O)N[C@@H]2CNCC[C@H]2O)c1`, the figure is 11.9%; as for `Cn1ccnc1CN1CCCC(CCCc2ccccn2)(C(N)=O)C1` (stereo not given), 10.9%.
For the compound `COCCO[C@H]1CCN(C(=O)c2ccoc2C)[C@H]1Cc1cnn(C)c1`, the INHIBITION was determined as 14.1%.
As for `CC(C)c1cc(NCC2(N(C)C)CCCC2)ncn1`, the figure is 49.9%.
As for `CN(C(=O)CCc1ccsc1)S(C)(=O)=O`, the figure is 37.4%; as for `Cc1ncoc1C(=O)N1CC[C@@H](O)[C@@H](O)[C@H](N2CCC(F)(F)CC2)C1`, 20.4%.
On to `CNc1nc2cn(CCc3ccccc3)c(=O)c-2c[nH]1`, for which the INHIBITION came out at -32.1%.
For `Cc1cnn(CC2CN(c3nc4ccccc4o3)CCO2)c1` (stereo not given), the INHIBITION stood at 44.1%.
As for `CNc1ncc(C(=O)N2CCC(CCc3ccccc3)CC2)cn1`, the figure is -25.2%; as for `Cc1nnc(CN2CCCC(CCc3ccccc3C(F)(F)F)C2)o1` (stereo not given), 27.2%; as for `CN(CC1(O)CCN(c2ccnc3ccncc23)CC1)C(=O)CCN`, -5.78%.
Then `O=C(NCCN1CCCS1(=O)=O)c1scnc1Cl`, with 40.2%; and `Cc1ccc(C)c(NC(=O)Cn2cc(I)cn2)c1`, with 49.1%.
For the compound `Cc1cccc(CS(=O)(=O)c2nnc(N3CCOCC3)s2)c1`, the INHIBITION is 0%.
As for `Cc1[nH]ncc1C(=O)N1CCCN(Cc2nccn2C(C)C)CC1`, the figure is 53.65%; as for `CCN(CC(=O)NC(C)C)S(=O)(=O)N1CCCCCC1`, -12.6%.
As for `CCc1cccc(N2CCC(NC(=O)c3ccco3)CC2)c1`, the figure is 91.4%; as for `Cc1nc(Nc2ncc(C)s2)cc(C2CCCN2)n1` (stereo not given), 67.15%.
As for `CNc1nc(C)c(C(=O)N2C[C@@H](C(=O)O)[C@H](C3CC3)C2)s1`, the figure is 83.8%.
Take `CCOCC(=O)NS(=O)(=O)c1ccc(F)cc1C(F)(F)F`: the INHIBITION is given as 0.0944%.
As for `COC(=O)CC1CN(Cc2c(Cl)ccc3cccnc23)CCO1` (stereo not given), the INHIBITION came to -14.2%.
As for `CC(C)CNC(=O)c1cc(Br)c2c(c1)OCCO2`, the figure is 51.8%.
As for `Cc1nc(C(=O)N2CCCN(Cc3cnn(C)c3)CC2)ccc1C#N`, the figure is 15.1%.
Then `COc1ccc(NC(=O)CSc2nncn2-n2cccc2)c(OC)c1`, with 31.6%; and `CN(C)C(=O)COC1COC2(CCN(CC3CCOCC3)CC2)C1` (stereo not given), with 12.2%.
For `CO[C@H]1CN(C(=O)c2ccc[nH]2)[C@@H]2COC[C@H]12`, the INHIBITION is -29%.
Then `Cc1cnn(-c2cccc(N3CCCC3)n2)c1`, with 30.3%.
As for `CCn1nc(C)c2nc(C(C)C)nc(N(C)Cc3ccco3)c21`, the figure is 11.8%; as for `Cc1ccsc1C(O)CNC(=O)Cc1ccc(F)cc1` (stereo not given), 56%.
Then `Cc1cc(C)n(C2CCCN(C(=O)CCNc3ncccn3)C2)n1` (stereo not given), with 41.5%.
Take `COCCCNc1ncnc2c1CCN(C(=O)CC1C=CCC1)CC2` (stereo not given): the INHIBITION came to 48.2%.
As for `O=C(CCNC(=O)c1ccccc1)Nc1ccncc1`, the figure is 1.58%; as for `COCC1CN(C(=O)c2ccoc2C)Cc2nccn2C1` (stereo not given), 35.3%.
Then `O=C(c1ncccn1)N1CCC[C@]2(C[C@@H](OCC3CC3)CO2)C1`, with 34.6%; and `COc1ccc(-c2cnc(N)nc2C2CCCNC2)cc1` (stereo not given), with 23.9%.
As for `Cn1nccc1C(=O)N1Cc2ccccc2OC2(CCOCC2)C1`, the figure is 29.2%; as for `CCc1nc(CN2CCCN(C(=O)C(CC)OC)CC2)cs1` (stereo not given), -4.94%; as for `CNC(=O)[C@@H]1COC[C@H]2CN(C(=O)COc3ccccc3)C[C@H]21`, 63%.
Consider `N#Cc1cc(S(N)(=O)=O)ccc1N1CCc2c(Cl)cccc2C1`, for which the INHIBITION is listed as 9.52%.
As for `COCCN1CCO[C@@H]2CN(Cc3cc(OC)cc(OC)c3)C[C@@H]2C1`, the figure is 39.3%; as for `O=C([C@H]1CCCO1)N1CCc2ncc(CN3CCOCC3)n2CC1`, 22.9%.
As for `CC(C)NC(=O)c1cc(-c2ccc(S(C)(=O)=O)cc2)c2cnn(C)c2n1`, the figure is 94.6%; as for `Cc1nn(C)c(C)c1-c1ccnc(N(C)Cc2nc(C(C)C)no2)n1`, 68.2%; as for `COc1ccc(OC)c(C(O)CN2CCC(N3CCC(C)CC3)CC2)c1` (stereo not given), 12.3%.
As for `O=C(NCc1ccco1)[C@H]1CC[C@@H]2[C@@H](CCN2Cc2cccnc2)O1`, the INHIBITION was -66%.
As for `O=C(c1ccco1)N1CCO[C@@H]2CN(CC3CC3)CC[C@@H]2C1`, the figure is 85.8%; as for `CN1C(=O)c2ccc(C(=O)N(Cc3cnn(C)c3)C3CC3)cc2C1=O`, 23.8%.
As for `CC(C)Oc1ccc(Cl)c(C(=O)N2CCN(CCO)CC2)n1`, the figure is 33.3%.
